Our source for the growth values is PubChem BioAssay (NCI).

Holding throughout (experiment): NCI-60 one-dose screen, 48 h (100 = growth as untreated, 0 = no growth, -100 = all killed)
Common to all, as to conditions: 10 µM

In experiment [1] the test system is HCT-15 colon.
Experiment [2] has as its system HT29 colon.
Experiment [3] concerns SNB-75 CNS.
In experiment [4] the test system is SNB-19 CNS.
Experiment [5] relates to U251 CNS.
The subject of experiment [6] is PC-3 prostate.
Experiment [7] has as its system SK-MEL-5 melanoma.
Experiment [8] deals with UACC-62 melanoma.
The test system of experiment [9] is LOX IMVI melanoma.
In experiment [10] the test system is SK-MEL-28 melanoma.

The panel holds about 83,000 compounds, 20% with a hit somewhere; the sample as a whole holds those more often.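 Interpretation: 100, growth as untreated; towards 0, rising growth inhibition; 0, no net growth; 0 to -100, cell death. Compounds scoring below 10 were considered active.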 Values without a mark were called inactive. Calls of active or inactive are those of the source.

Take `O=[N+]([O-])c1ccc(-c2nc(-c3ccccc3)c(-c3ccccc3)n2-c2ccccc2)cc1`: the growth in [1] was 12%; in experiment [2] it was 16.1%; in experiment [3], 80.4%; in experiment [4], 65.9%; in experiment [5], 32.5%; in experiment [6] it was -6.15% (active). The growth in [7] is 61.9%; in experiment [8], 30.9%; in [9] it was 18.8%; in [10] it was 67.6%.

Regarding `CN(C)c1ccc2cc(-c3cc4c(oc3=O)-c3ccccc3OC4O)c(=O)oc2c1` (stereo not given), the growth in [1] is 7.71% (active); in experiment [2], 18.9%; in experiment [3], 24%; in experiment [4], 36.7%; in [5] it was 30%; in [6], -5.5% (active). Also, the growth in [7] was -34% (active); in experiment [8], 33.4%; in [9] it was -32.4% (active); in experiment [10], 64.5%.

With `CCc1ccc(-c2nnc(COc3ccc(-c4nc5ccccc5[nH]4)cc3OC)o2)cc1`, the growth in [1] was 52.9%; in [2] it was 61.7%; in [3], -27.1% (active); in experiment [4], 84.3%; in experiment [5], 23.3%; in [6], 54.9%. Also, the growth in [7] is 80.2%; in [8], 91%; in [9], 24.5%; in [10], 93.5%.

On to `Nc1c(C(=O)NC2CCCCC2)sc2nc3c(cc12)C(=O)CCC3`, for which the growth in experiment [1] was 85.8%; in experiment [2], 110%; in experiment [3] it was 95%; in experiment [4], 97.2%; in experiment [5], 93.6%; in experiment [6], 92.4%. In addition, the growth in [7] is 95%; in [8] it was 91%; in experiment [9], 103%; in experiment [10], 94.8%.

Regarding `C[C@]12CC[C@H]3[C@@H](CCC4=CC(=O)CC[C@@]43C)[C@@H]1CC[C@@H]2c1csc(N)n1`, the growth in [1] is 46.5%; in [2], 56.6%; in [3], 92.5%; in experiment [4], 71.5%; in [5], 56.9%; in experiment [6] it was 19.3%. For the same compound, the growth in [7] is 9.04% (active); in [8], 41.8%; in experiment [9], 59.3%; in [10] it was 82.8%.

On to `FC(F)(F)c1ccc(-c2cnc(Br)nc2NC2CCCCCC2)cc1`, for which the growth in experiment [1] is 73.1%; in experiment [2], 22.3%; in experiment [3], 63.2%; in [4], 42.9%; in experiment [5], 12.1%; in [6] it was 5.8% (active). Also, the growth in [7] is 17.9%; in experiment [8], 14.4%; in experiment [9], 40.1%; in [10], 36.1%.

For the compound `COC(=O)[C@]12CC[C@@H](C)[C@H](C)[C@@H]1C1=CC[C@@H]3[C@@]4(C)C[C@@H](O)[C@H](O)[C@@](C)(CO)[C@@H]4[C@H](O)C[C@@]3(C)[C@]1(C)CC2`, the growth is -51.4% (active) in [1]; -90.5% (active) in experiment [2]; -37.7% (active) in experiment [3]; -23.4% (active) in experiment [4]; -94.6% (active) in [5]; -34.5% (active) in experiment [6]. For the same compound, the growth in [7] was -95.8% (active); in experiment [8], -64% (active); in experiment [9] it was -93% (active); in experiment [10], -48.4% (active).

Turning to `Cc1nn2c(/C=C3/C(=O)Nc4ccc(Cl)cc43)c(-c3ccccc3)nc2s1`, the growth was 57.1% in experiment [1]; 35.1% in experiment [2]; -35.4% (active) in [3]; 82.4% in experiment [4]; 34.8% in experiment [5]; 32.3% in experiment [6]. Also, the growth in experiment [7] is 26.3%; in experiment [8] it was 39.3%; in experiment [9], 45.3%; in experiment [10], 29.2%.

Regarding `O=C(NNC(=O)c1ccncc1)Nc1ccc([N+](=O)[O-])cc1`, the growth is 101% in experiment [1]; 99.5% in [2]; 111% in [3]; 107% in experiment [4]; 113% in [5]; 103% in [6]. The growth in experiment [7] is 112%; in [8], 113%; in [9], 101%; in experiment [10], 127%.

Turning to `COc1ccc(-c2csc(NC(=O)CO[N+](=O)[O-])n2)cc1`, the growth is 104% in experiment [1]; 105% in experiment [2]; 96.1% in experiment [3]; 102% in experiment [4]; 98.6% in experiment [5]; 80.7% in [6]. Moreover, the growth was 30.3% in experiment [7], 101% in experiment [8], 88% in experiment [9] and 105% in experiment [10].

As for `CCC(CCNc1cc(OC)cc2cccnc12)CN1C(=O)c2ccccc2C1=O` (stereo not given), the growth in [1] was 93.1%; in [2] it was 105%; in experiment [3], 84%; in experiment [4], 103%; in experiment [5] it was 102%; in experiment [6], 89.2%. In addition, the growth in experiment [7] was 105%; in experiment [8], 97.5%; in [9] it was 90.6%; in [10], 117%.

In the case of `N#Cc1cnc2ccc(NCc3cnc[nH]3)cc2c1Nc1ccc(F)c(Cl)c1`, the growth in [1] was 88.4%; in experiment [2] it was 82%; in experiment [3], 86.4%; in experiment [4], 76.8%; in experiment [5], 58.8%; in [6], 70.1%. The growth in experiment [7] was 87.5%; in [8], 83%; in [9], 58.2%; in experiment [10] it was 98%.

Take `O=C1/C(=C/c2cccs2)CCC/C1=C\c1cccs1`: the growth in [1] is 78.9%; in experiment [2], 73.9%; in experiment [3], 110%; in experiment [4], 105%; in [5], 83.8%; in experiment [6], 89.6%. In addition, the growth in experiment [7] is 83%; in [8] it was 77%; in experiment [9] it was 92.4%; in experiment [10], 102%.

Regarding `CCOC(=O)c1ccc(NC(=O)Nc2nncs2)cc1`, the growth in [1] was 17.5%; in [2], 1.75% (active); in [3], 19.6%; in experiment [4] it was 58.3%; in [5], 17.3%; in [6], 20.7%. In addition, the growth in experiment [7] was -21.2% (active); in experiment [8], 31.2%; in experiment [9], 13%; in experiment [10], 42.2%.
